# In the library only some 6.9% were active in any assay of this set; here they are far more common.
# Beta apoptosis: beta cell apoptosis inhibition; INS-1E cytokine-induced death, ATP luminescence, 48 h; percent of positive-control rescue, neutral wells zero; protection from apoptosis, % (concentration not given with the values); 300,000 tested, 0.8% active;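 active = Every replicate reaches about 75%, or at least half do and their mean reaches it too, limit read from the data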;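 note: 0% = cytokine-treated negative control wells and 100% = positive control rescue; higher means more ATP so stronger rescue from cytokine killing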
# MPTP inh: blocks calcium-induced mitochondrial swelling | isolated mouse mitochondria, Ca2+ swelling absorbance, 30 min | inhibition, % at 10 µM | 360,000 tested, 1.4% active | AID 602449;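 active = inhibition of 50% or more, scaled per plate between neutral and stimulator controls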;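 note: 0% = DMSO wells given calcium and 100% = 1 mM EGTA wells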
# Mdm2-MdmX inh: disrupts the human Mdm2-MdmX interaction; O15151+Q00987; SaOS-2 split-luciferase Mdm2/MdmX complementation, luminescence; inhibition, % at 8 µM; 330,000 tested, 3% active;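 active = inhibition of at least 50% at 8 µM in the primary screen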
# Target sequence (O15151 whole entry, looked up): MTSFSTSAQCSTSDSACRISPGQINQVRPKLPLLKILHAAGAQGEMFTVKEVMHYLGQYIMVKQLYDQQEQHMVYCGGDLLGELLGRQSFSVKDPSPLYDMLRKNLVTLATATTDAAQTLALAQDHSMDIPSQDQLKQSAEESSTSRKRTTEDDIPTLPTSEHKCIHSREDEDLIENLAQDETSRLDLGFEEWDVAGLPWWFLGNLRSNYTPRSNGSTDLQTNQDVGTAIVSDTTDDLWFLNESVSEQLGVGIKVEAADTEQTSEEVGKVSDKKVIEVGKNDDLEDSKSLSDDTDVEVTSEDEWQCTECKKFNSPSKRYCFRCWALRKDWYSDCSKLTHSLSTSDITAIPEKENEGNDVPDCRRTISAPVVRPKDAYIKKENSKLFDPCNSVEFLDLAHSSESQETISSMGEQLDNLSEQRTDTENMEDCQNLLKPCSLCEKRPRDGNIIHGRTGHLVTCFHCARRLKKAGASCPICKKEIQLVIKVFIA
# Target sequence (Q00987 whole entry, looked up): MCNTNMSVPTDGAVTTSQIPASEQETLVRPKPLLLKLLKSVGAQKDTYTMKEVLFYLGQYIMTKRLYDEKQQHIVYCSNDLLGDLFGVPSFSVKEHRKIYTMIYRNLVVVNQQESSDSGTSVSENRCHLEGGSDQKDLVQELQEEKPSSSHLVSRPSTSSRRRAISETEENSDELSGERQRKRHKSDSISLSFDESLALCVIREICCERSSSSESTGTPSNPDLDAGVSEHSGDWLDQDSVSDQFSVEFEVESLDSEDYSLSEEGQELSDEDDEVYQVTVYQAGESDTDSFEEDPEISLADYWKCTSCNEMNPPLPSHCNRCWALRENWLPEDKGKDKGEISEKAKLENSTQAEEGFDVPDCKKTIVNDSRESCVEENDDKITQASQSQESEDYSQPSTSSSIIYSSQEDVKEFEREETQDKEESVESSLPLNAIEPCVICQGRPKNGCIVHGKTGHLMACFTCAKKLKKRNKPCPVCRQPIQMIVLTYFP
# SKKanGAS inh: blocks kanamycin growth of S. pyogenes SKKanGAS strain | BacTiter-Glo, 6 h | inhibition, % at 7.5 µM | 300,000 tested, 1.3% active | AID 1662;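 active = mean replicate score, as percent of positive control median, at least 50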;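 note: strain carries kanamycin resistance gene driven by streptokinase promoter and grows in 40 µg/ml kanamycin; loss of luminescence reflects streptokinase promoter inhibition or plain growth inhibition; 0% = median of DMSO wells and 100% = positive control at its reference dose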
# GRIN3A LBD mod: NR3A (human) ligand-binding domain modulation; NR3A LBD differential scanning fluorimetry, Tm shift; 0% = protein alone, 100% = glycine-bound protein; 340,000 tested, 2.5% active; Tm shift relative to glycine control, % at 25 µM;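 active = melting temperature shift of at least 10% of the positive control shift, at one fixed dose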
# CSC inhib: blocks cancer stem cells; cancer stem cell-like cells viability, luminescence; inhibition, % at 7.5 µM; 300,000 tested, 1.1% active; AID 2717; in the data active = inhibition above about 75%; tested in HMLE shEcad cells
# The depositor's hits bear a star; / = no result shown.
SMILES,Beta apoptosis,MPTP inh,Mdm2-MdmX inh,SKKanGAS inh,GRIN3A LBD mod,CSC inhib
O=C(CSc1nc(Nc2ccccc2)nc(N2CCOCC2)n1)Nc1cccc([N+](=O)[O-])c1,17.2,7.0,37.4,24.7,16.7*,-7.8
CC1(C(=O)Nc2cccc(C(F)(F)F)c2)CO1 (configuration not stated),-10.2,/,-29.7,2.7,/,-8.2
COc1ccccc1NS(=O)(=O)c1cc(NC(=O)Cc2n[nH]c(=O)c3ccccc23)ccc1Cl,-9.2,0.7,28.7,/,-2.4,10.0
Cc1ccc(S(=O)(=O)ON2C(=O)c3ccccc3C2=O)c(C)c1,10.0,-7.0,/,/,21.7*,-5.9
Cc1ccsc1C(=O)Nc1ccc(OCc2ccccc2)cc1,13.5,-3.4,-16.0,24.7,18.3*,-10.8
COCCCN1C(=O)C(CC(=O)NCCc2ccccn2)CC(C(=O)N2CCCCCC2)=C1C (configuration not stated),/,-0.2,/,/,/,/
CN(C(=O)c1ccc(NC(=O)Cc2cccc(NC(=O)C3CCN(C(=O)C4CCCC4)CC3)c2)cc1)C1CCCC1,2.9,-1.8,0.6,/,0.6,-2.1
CC(=O)Nc1sc(NC(=O)c2ccccc2)nc1-c1cccs1,-2.3,-0.4,36.2,-0.5,18.3*,-4.6
COc1ccccc1NC(=O)C(C)OC(=O)CCC1CCCCC1 (configuration not stated),-6.8,1.5,1.4,6.7,10.6*,-7.2
Fc1ccccc1NC(=S)NCCc1ccc(Cl)cc1,7.1,5.2,-40.5,/,-2.3,-3.5
O=C(Nc1ccc2c(c1)OCO2)c1cc(C2CCCN(C(=O)C3CCCCC3)C2)on1 (configuration not stated),/,-2.1,/,/,/,/
C/C(=N\Nc1cccc(C(=O)O)c1)c1cc2ccccc2o1,-2.6,-2.6,4.0,5.5,-2.0,14.9
CC(=O)Oc1cccc(/C=C2\Sc3ccccc3C2=O)c1,-0.5,2.8,9.5,-2.2,17.0*,13.8
O=C1/C(=C\c2cc(Cl)c(O)c(Cl)c2)SC(=S)N1Cc1ccccc1,8.6,8.8,/,89.6*,-3.4,103.5*
CCOc1ccc(-c2nc(N)ncc2-c2ccc(OC)cc2)c(O)c1,-11.0,39.9,39.5,-4.6,-7.0,8.7
Cc1cccc(Nc2nc(N)nc(CN3CCN(c4ccccc4F)CC3)n2)c1,-0.8,-1.0,42.2,71.9*,-2.6,-1.1
O=C1OC(c2cccs2)Sc2ccccc21 (configuration not stated),/,-1.2,/,/,/,/
CC1(C)CC(=O)c2sc(NC(=O)c3ccccc3)nc2C1,5.2,/,-122.4,3.9,/,-6.2
CCOC(=O)CC1COCCN1Cc1cn(C)nc1-c1ccccc1F (configuration not stated),-1.4,0.8,-5.0,3.7,-2.0,-4.9
COc1ccc(Oc2cn[nH]c2-c2ccc(OCC(=O)NN)cc2O)cc1,/,0.4,15.0,87.5*,0.9,/
COc1ccc(-n2nc(C(=O)NCC(=O)N3CCC(C)CC3)c3ccccc3c2=O)cc1Cl,1.4,0.0,19.7,-3.5,-2.2,/
O=C(CCCc1nc2ccccc2s1)Nc1ccc(N2CCOCC2)cc1,2.6,2.2,2.2,-4.9,-0.9,-12.8
O=C(C(Cl)Cl)N1c2ccccc2OCC1c1ccccc1 (configuration not stated),76.2*,15.3,27.7,4.8,-0.2,12.4
CCOC(=O)C1CCN(S(=O)(=O)c2cc3c(cc2C)NC(=O)CO3)CC1,-4.6,-1.9,6.6,-2.1,1.7,/
CN(C)CCn1c(=O)n(Cc2ccccc2)c(=O)c2c3c(sc21)CCCCC3,7.8,-1.8,-3.3,5.4,-0.3,-7.3
Cc1ccccc1N=C(NOCc1ccc(Cl)cc1Cl)c1nonc1N,5.3,3.4,48.8,22.0,-3.1,98.0*
Clc1ccc(Nc2nc(-c3ccncc3)cs2)cc1,-2.0,-1.8,6.8,-6.7,10.5*,/
CCOC(=O)/C(=C\c1ccc(OC(F)F)cc1)C1=Nn2c(nnc2-c2ccc(Cl)cc2)SC1,130.6*,2.4,/,-20.3,-1.5,99.7*
CCOCCCNC(=O)CN1N=C(c2ccc(C)cc2)CCC1=O,-3.2,-0.9,-7.2,-3.6,1.7,7.3
O=C(Cc1cccs1)Nc1cccc(C(=O)Nc2ccc(C(=O)O)cc2)c1,-12.9,-2.3,-1.1,-3.2,22.7*,-13.1
